{"source": "the supplement of paper PMC12636033", "note": "± gives the standard deviation of the averaged measurements. Over roughly 33,000 sequences, “E-score (rank enrichment, -0.5 to 0.5)” has its median near -0.0028; the highest 2% begin near 0.23. The sample holds the highest values, similar sequences and a random draw of the others, so the mix is not that of the screen.", "data": [{"test_system": "2Sb-muMax20 (muMax20 with two 1,3-bis(methyl)benzene Cys staples, A13C/A17C and Q88C/A92C, C-terminal Lys)", "test": "PBM 8-mer E-score (E-score (rank enrichment, -0.5 to 0.5)); higher = stronger preferential binding", "method": "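Protein binding microarray (universal PBM chip covering all 10-mers in fixed probe flanks) with chemically synthesized human Max(13-93) bHLH-LZ analogs (not full-length Max) bearing noncanonical residues (hArg, Tha, Aib, Nle at 65) and aromatic Cys staples. Read-out per 8-mer (and its reverse complement): E-score (rank-based enrichment, -0.5 to 0.5) and Z-score of median probe intensity.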", "values": [{"sequence": "TAGTTCGA", "PBM 8-mer E-score": "0.117 ± 0.065"}, {"sequence": "ATAGCGAA", "PBM 8-mer E-score": "0.0983 ± 0.034"}, {"sequence": "ATTATAAG", "PBM 8-mer E-score": "0.205 ± 0.057"}, {"sequence": "ACGCCCCA", "PBM 8-mer E-score": "0.287 ± 0.062"}, {"sequence": "ATACACAG", "PBM 8-mer E-score": "0.0629 ± 0.073"}, {"sequence": "GTATTGAA", "PBM 8-mer E-score": "0.0851 ± 0.057"}, {"sequence": "GGGAGACA", "PBM 8-mer E-score": "0.115 ± 0.016"}, {"sequence": "ACTTGCGA", "PBM 8-mer E-score": "0.141 ± 0.053"}, {"sequence": "CTCTAATA", "PBM 8-mer E-score": "0.0986 ± 0.022"}, {"sequence": "ACAAATGG", "PBM 8-mer E-score": "0.266 ± 0.032"}, {"sequence": "ACGCTGCC", "PBM 8-mer E-score": "-0.0685 ± 0.038"}, {"sequence": "ACACGAGG", "PBM 8-mer E-score": "0.0366 ± 0.063"}, {"sequence": "AAGCAATC", "PBM 8-mer E-score": "0.256 ± 0.026"}, {"sequence": "AGTAATAG", "PBM 8-mer E-score": "0.255 ± 0.043"}, {"sequence": "CAACATGC", "PBM 8-mer E-score": "-0.00139 ± 0.11"}, {"sequence": "ACATTATA", "PBM 8-mer E-score": "0.222 ± 0.013"}, {"sequence": "CTCGAGCC", "PBM 8-mer E-score": "0.0235 ± 0.047"}, {"sequence": "GGACGTGA", "PBM 8-mer E-score": "-0.108 ± 0.045"}, {"sequence": "CATAGATG", "PBM 8-mer E-score": "-0.111 ± 0.065"}, {"sequence": "TAACACAA", "PBM 8-mer E-score": "0.232 ± 0.058"}, {"sequence": "ATAAGGAA", "PBM 8-mer E-score": "-0.0755 ± 0.029"}, {"sequence": "AACATTAC", "PBM 8-mer E-score": "0.17 ± 0.015"}, {"sequence": "AAATATTA", "PBM 8-mer E-score": "0.243 ± 0.032"}, {"sequence": "ATAGTTAG", "PBM 8-mer E-score": "0.136 ± 0.038"}, {"sequence": "ATAGGCAG", "PBM 8-mer E-score": "0.165 ± 0.037"}, {"sequence": "AATATTCT", "PBM 8-mer E-score": "0.133 ± 0.011"}, {"sequence": "GATACTCC", "PBM 8-mer E-score": "-0.0231 ± 0.06"}, {"sequence": "ATGCTGAA", "PBM 8-mer E-score": "0.0724 ± 0.024"}, {"sequence": "GCCACCCA", "PBM 8-mer E-score": "-0.0786 ± 0.049"}, {"sequence": "CTTGGGAA", "PBM 8-mer E-score": "-0.0626 ± 0.05"}, {"sequence": "GTGCGAAC", "PBM 8-mer E-score": "-0.083 ± 0.0049"}, {"sequence": "ACTTGTTA", "PBM 8-mer E-score": "0.173 ± 0.0031"}, {"sequence": "CCTCTAAC", "PBM 8-mer E-score": "-0.122 ± 0.012"}, {"sequence": "GCGCATAC", "PBM 8-mer E-score": "0.0299 ± 0.0056"}, {"sequence": "CTGGTGGA", "PBM 8-mer E-score": "-0.184 ± 0.0071"}, {"sequence": "ATCTTAAT", "PBM 8-mer E-score": "0.232 ± 0.042"}, {"sequence": "ACCATAAG", "PBM 8-mer E-score": "0.0575 ± 0.0016"}, {"sequence": "ACATTGAT", "PBM 8-mer E-score": "0.105 ± 0.0059"}, {"sequence": "TATAAATA", "PBM 8-mer E-score": "0.133 ± 0.019"}, {"sequence": "CCTGTATA", "PBM 8-mer E-score": "0.109 ± 0.011"}, {"sequence": "GATTAATA", "PBM 8-mer E-score": "0.258 ± 0.041"}, {"sequence": "CTTGATTA", "PBM 8-mer E-score": "0.159 ± 0.039"}, {"sequence": "AATTTATG", "PBM 8-mer E-score": "0.238 ± 0.043"}, {"sequence": "CTGGCGCA", "PBM 8-mer E-score": "-0.166 ± 0.074"}, {"sequence": "GTAATTAC", "PBM 8-mer E-score": "0.2036 ± 0.0011"}, {"sequence": "CTGATATA", "PBM 8-mer E-score": "0.0373 ± 0.023"}, {"sequence": "ATGTAACA", "PBM 8-mer E-score": "0.242 ± 0.031"}, {"sequence": "CGTGGGGA", "PBM 8-mer E-score": "0.0752 ± 0.016"}, {"sequence": "CAATTGGG", "PBM 8-mer E-score": "0.233 ± 0.044"}, {"sequence": "ATGTTGAC", "PBM 8-mer E-score": "0.0701 ± 0.026"}, {"sequence": "AACAATGC", "PBM 8-mer E-score": "0.23 ± 0.044"}, {"sequence": "CTCCCCTA", "PBM 8-mer E-score": "0.182 ± 0.019"}, {"sequence": "CACGAGAA", "PBM 8-mer E-score": "-0.0119 ± 0.064"}, {"sequence": "AACAGATA", "PBM 8-mer E-score": "-0.0213 ± 0.017"}, {"sequence": "AATAGTTC", "PBM 8-mer E-score": "0.0849 ± 0.052"}, {"sequence": "CCATGGGA", "PBM 8-mer E-score": "0.123 ± 0.019"}, {"sequence": "GCGCGCGC", "PBM 8-mer E-score": "0.3223 ± 0.00078"}, {"sequence": "AAACTTCA", "PBM 8-mer E-score": "0.0459 ± 0.067"}, {"sequence": "CTGTGCGC", "PBM 8-mer E-score": "0.0257 ± 0.14"}, {"sequence": "CCCCGTAG", "PBM 8-mer E-score": "-0.0497 ± 0.00093"}, {"sequence": "AACCCTCC", "PBM 8-mer E-score": "-0.0982 ± 0.073"}, {"sequence": "ACATGTTA", "PBM 8-mer E-score": "0.2525 ± 0.0013"}, {"sequence": "ATACGTAA", "PBM 8-mer E-score": "0.115 ± 0.0061"}, {"sequence": "AGTATTAT", "PBM 8-mer E-score": "-0.0141 ± 0.036"}, {"sequence": "ATAATGGC", "PBM 8-mer E-score": "0.012 ± 0.012"}, {"sequence": "AGTACGTG", "PBM 8-mer E-score": "0.0987 ± 0.039"}, {"sequence": "AATAAATT", "PBM 8-mer E-score": "0.271 ± 0.019"}, {"sequence": "AATATTAT", "PBM 8-mer E-score": "0.259 ± 0.0099"}, {"sequence": "GGTTTGTA", "PBM 8-mer E-score": "0.0375 ± 0.026"}, {"sequence": "CCTATATC", "PBM 8-mer E-score": "0.0672 ± 0.019"}, {"sequence": "GCATGTGA", "PBM 8-mer E-score": "0.159 ± 0.02"}, {"sequence": "GGCGGGAA", "PBM 8-mer E-score": "0.0557 ± 0.014"}, {"sequence": "AACAGTTC", "PBM 8-mer E-score": "0.0164 ± 0.036"}, {"sequence": "CCGCTGCC", "PBM 8-mer E-score": "-0.123 ± 0.029"}, {"sequence": "TATGGGGA", "PBM 8-mer E-score": "0.28 ± 0.014"}, {"sequence": "CCGCCCCC", "PBM 8-mer E-score": "-0.265 ± 0.034"}, {"sequence": "CGCAAACG", "PBM 8-mer E-score": "-0.0619 ± 0.011"}, {"sequence": "AGTCTAAT", "PBM 8-mer E-score": "0.0498 ± 0.0033"}, {"sequence": "AAGCCAAA", "PBM 8-mer E-score": "-0.0671 ± 0.036"}, {"sequence": "ATTAATTG", "PBM 8-mer E-score": "0.175 ± 0.039"}, {"sequence": "CCGCGCGC", "PBM 8-mer E-score": "0.01 ± 0.0081"}, {"sequence": "CCCCCGCC", "PBM 8-mer E-score": "-0.0601 ± 0.073"}, {"sequence": "CCAACGAA", "PBM 8-mer E-score": "-0.0751 ± 0.0019"}, {"sequence": "TATACCCA", "PBM 8-mer E-score": "0.0636 ± 0.015"}, {"sequence": "CACGTGCA", "PBM 8-mer E-score": "0.417 ± 0.026"}, {"sequence": "ATATATTA", "PBM 8-mer E-score": "0.241 ± 0.036"}, {"sequence": "AATCACGC", "PBM 8-mer E-score": "0.125 ± 0.047"}, {"sequence": "CTGTTTTA", "PBM 8-mer E-score": "0.24 ± 0.013"}, {"sequence": "AAAGCTGC", "PBM 8-mer E-score": "0.108 ± 0.027"}, {"sequence": "GAGACGCA", "PBM 8-mer E-score": "0.0251 ± 0.025"}, {"sequence": "CTTTCTCC", "PBM 8-mer E-score": "0.00231 ± 0.006"}, {"sequence": "CCCCCTAA", "PBM 8-mer E-score": "-0.037 ± 0.031"}, {"sequence": "AAAATGCC", "PBM 8-mer E-score": "0.00067 ± 0.042"}, {"sequence": "GCACTAGC", "PBM 8-mer E-score": "0.109 ± 0.017"}, {"sequence": "GTACCCAA", "PBM 8-mer E-score": "0.153 ± 0.0022"}, {"sequence": "GCCATCAC", "PBM 8-mer E-score": "-0.154 ± 0.0083"}, {"sequence": "TACTTCAA", "PBM 8-mer E-score": "0.265 ± 0.047"}, {"sequence": "GCCACTCC", "PBM 8-mer E-score": "-0.166 ± 0.023"}, {"sequence": "GCTGGCTA", "PBM 8-mer E-score": "-0.249 ± 0.011"}, {"sequence": "AACCATAC", "PBM 8-mer E-score": "-0.0703 ± 0.11"}, {"sequence": "CAAACTGG", "PBM 8-mer E-score": "-0.0119 ± 0.034"}, {"sequence": "TAAAACAA", "PBM 8-mer E-score": "-0.00029 ± 0.077"}, {"sequence": "GGCCGCAC", "PBM 8-mer E-score": "-0.0381 ± 0.06"}, {"sequence": "TACCGAGA", "PBM 8-mer E-score": "-0.0899 ± 0.043"}, {"sequence": "TCGCCCCA", "PBM 8-mer E-score": "0.24 ± 0.018"}, {"sequence": "CCTGTTTA", "PBM 8-mer E-score": "0.137 ± 0.0084"}, {"sequence": "CGCGCGCG", "PBM 8-mer E-score": "-0.0393 ± 0.0083"}, {"sequence": "AATCACAC", "PBM 8-mer E-score": "0.131 ± 0.016"}, {"sequence": "CATTGGGA", "PBM 8-mer E-score": "-0.021 ± 0.0046"}, {"sequence": "ATATCTTA", "PBM 8-mer E-score": "0.124 ± 0.0016"}, {"sequence": "ATGCCGAC", "PBM 8-mer E-score": "-0.112 ± 0.0097"}, {"sequence": "ACACGTGA", "PBM 8-mer E-score": "0.3874 ± 0.0005"}, {"sequence": "AGTATAAT", "PBM 8-mer E-score": "0.24 ± 0.091"}, {"sequence": "GGAGTAGA", "PBM 8-mer E-score": "0.139 ± 0.0065"}, {"sequence": "ACGCGCGG", "PBM 8-mer E-score": "0.178 ± 0.038"}, {"sequence": "AATGGTAT", "PBM 8-mer E-score": "0.157 ± 0.044"}, {"sequence": "ACTACCCC", "PBM 8-mer E-score": "0.214 ± 0.047"}, {"sequence": "ACGTGGGA", "PBM 8-mer E-score": "0.203 ± 0.044"}, {"sequence": "ATGCATTG", "PBM 8-mer E-score": "0.133 ± 0.0027"}]}]}
